Measured values from article PMC12136788.
Substitutions are numbered along the chain they refer to. In all, about 5,800 sequences were measured (“enrichment r”: median about 0.68, highest 2% from about 11 on). The sample as a whole holds a higher share of the highest values than the screen did.

T1: UNK ZnF1-6 (called full-length) (human, UniProt Q9C0B0 30-357)
T1 sequence: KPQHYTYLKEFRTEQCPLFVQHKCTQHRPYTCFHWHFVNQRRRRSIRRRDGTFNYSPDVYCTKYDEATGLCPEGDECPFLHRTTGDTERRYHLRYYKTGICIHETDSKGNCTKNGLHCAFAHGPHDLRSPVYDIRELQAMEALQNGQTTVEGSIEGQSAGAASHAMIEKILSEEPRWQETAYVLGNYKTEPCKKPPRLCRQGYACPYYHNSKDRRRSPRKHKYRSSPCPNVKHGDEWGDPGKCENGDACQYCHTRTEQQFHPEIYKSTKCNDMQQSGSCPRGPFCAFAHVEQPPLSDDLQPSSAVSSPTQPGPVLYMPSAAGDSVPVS

B1: ENSG00000070961:be:win_4401|3pUTR|ENSG00000070961|bound_else_gene|NA|bound_elsewhere_windowed (ssRNA)
RNA: GGGAGUUCUACAGUCCGACGAUCGUUAUGACAUCUGUCCUAAUUAGUUUCUUAAAUACAUUUACUACUUAAUGGUUUUGAAGCAACUGUUUAAUUUUUAAAAUUUUUGAAAACUUGCUAAUAACCUUUUGUUCAGAAUUUAGUCAACAGAGGAUUGAGCAUCA
B2: chr20:3963869:3963970:-|CDS|ENSG00000101236|unk|FALSE|bound_elsewhere (ssRNA)
RNA: GGGAGUUCUACAGUCCGACGAUCAAUCUGCCUCUCAACAUAUAUAUUGUGGUUUUUGGUACUGCUAUAUUUGUCUUCAUCCUUAGUUUACUCUUCUGUUGCUACUUGAUUAGGUAACCAAUUUUCAUUCUAUGUUACUUCAAACAACAGAGGAUUGAGCAUCA
B3: chr17:75827259:75827360:-|3pUTR|ENSG00000092929|unk|FALSE|unique (ssRNA)
RNA: GGGAGUUCUACAGUCCGACGAUCGGACAGUUUGGCUGCUGUGUCUGCUGCGCACGCCCCCUCCCCGGACAGCACCUGCCACCUAGAAACUUUCUUAGCAAAAAAAUUAAUAAAAACAAAUCCAUUGUCCUCUUAAAAUAUGCCCAACAGAGGAUUGAGCAUCA
B4: chr17:75827259:75827360:-|3pUTR|ENSG00000092929|unk|total|mutant (ssRNA)
RNA: B3 RNA with U83C, A84C, U95C, A96C
B5: chr8:48920054:48920155:-|CDS|ENSG00000019549|unk|total|mutant (ssRNA)
RNA: GGGAGUUCUACAGUCCGACGAUCACCUAUUCAACUUUUUCUGGGCUGGCCAAACAUAAGCAGCUGCACUGCGAUGCCCAGUCCCGAAAAUCUUUCAGCUGUAAAUACUGUGACAAGGAAUAUGUGAGCCUGGGCGCCCUGAAGCAACAGAGGAUUGAGCAUCA
B6: ENSG00000113300:stop:overlap|stop_codon|ENSG00000113300|stop_codon|NA|stop_codon (ssRNA)
RNA: GGGAGUUCUACAGUCCGACGAUCUGGAGCUCUUACUGCCUUUCCUGCCCCAAGUCAACGGCAUCCACCUUCCUGGCAGGAGGUAGUCAAGCACCUUCAGAGGACAGCCUUGAUUCACUUGUAAACUUGUGAAAAUCUGAACAUCAACAGAGGAUUGAGCAUCA
B7: chr1:151249111:151249212:+|3pUTR|ENSG00000143398|unk|FALSE|unique (ssRNA)
RNA: GGGAGUUCUACAGUCCGACGAUCGCAGAUUGUUGAAUUCCUGUUCUAUCCCUUCUCUAUCCCACCCUGCCUUGAUAAUAUGUUAGCCCAUACCCCAAAUAACUGUCUAUAUUAGACACCCCCAGCCAGUUUCUGGCUGCCUGUCAACAGAGGAUUGAGCAUCA
B8: chr12:64147824:64147925:+|3pUTR|ENSG00000196935|unk|total|mutant (ssRNA)
RNA: GGGAGUUCUACAGUCCGACGAUCCAUCUCUGUGGUGUCUUUGUUCCUUUCCUUUCAUUCAUCACUACUUUCUCCUUGACAGCCCGCUUGCAUUAAAUAAUGUGAAACUUUUACCUUUAAAAUAUUUUUUUAUCUCACUUUCAUCAACAGAGGAUUGAGCAUCA
B9: chr3:62294290:62294391:+|3pUTR|ENSG00000144724|msi1|FALSE|unique (ssRNA)
RNA: GGGAGUUCUACAGUCCGACGAUCAACUAGUCCUCUAAAAAUUCCCUAUUACUCCUAUAGCAAUCUAAUAAAAACUACCUACAUAGUUACUGUUUUCUUUCCUUCUUUGCCAAAUGUUUUAUAAUAAAUCUCUUAAUUACAUACCAACAGAGGAUUGAGCAUCA
B10: ENSG00000107863:be:win_5701|CDS|ENSG00000107863|bound_else_gene|NA|bound_elsewhere_windowed (ssRNA)
RNA: GGGAGUUCUACAGUCCGACGAUCAGCACCUUGGCUUCAACAAACAGGCCCCUUCUUUCCAUACCACCACAGUCACCUGACCAAAUAAACGGAGAAAGCUUCCAGAACGUGAGCAAAAAUGCUAGUUCUGCAGCGAAUGCCCAACAACAGAGGAUUGAGCAUCA
B11: chr3:62294290:62294391:+|3pUTR|ENSG00000144724|msi1|total|mutant (ssRNA)
RNA: B9 RNA with U27C, A28C, U57C, A58C, U83C, A84C
B12: chr17:77216858:77216994:+|3pUTR|ENSG00000129657|unk|FALSE|bound_elsewhere (ssRNA)
RNA: GGGAGUUCUACAGUCCGACGAUCUGUUUCUACCUUUAGUACCUUGCCACUCUUUUAAAACGCUGCUGUCAUUUCCCAUUUCUUAGUACUAAUGAUUCUUUGAUUCUCCCUCUAUUAUGUCUUAAUUCACUUUCCUUCCUAAAUCAACAGAGGAUUGAGCAUCA
B13: chr2:1632960:1633155:-|3pUTR|ENSG00000130508|msi1|total|mutant (ssRNA)
RNA: GGGAGUUCUACAGUCCGACGAUCGUCCAUUUUUCCGGUAUCCGAUAUGGCAGAAAAACCAUUUCCACUAUGCAAAGUUCUUUCCGACGUCAGUGAAAAUCAACUCUCAUACCUCAUGGUCUCUCUUUAAUUGACCAAAACCUUCAACAGAGGAUUGAGCAUCA
B14: chr11:119024350:119024909:-|three_prime_utr|ENSG00000137700|control|control|control (ssRNA)
RNA: GGGAGUUCUACAGUCCGACGAUCUCCCACGGUGGCCUUCCCCCUGCACGCUCUGCGGGGAGAAAAGGAGGGGCCUGCCUGGCUAGCCCUGAACCUUUCACUUUCCAUUUCUGCGCCUUUUCUGUCACCCGGGUGGCGCUGGAACAACAGAGGAUUGAGCAUCA

Biological target: T1, UNK ZnF1-6 (called full-length)
Experiment: nsRBNS (natural sequence RNA bind-n-seq); RBNS binding buffer (assumed for nsRBNS): 25 mM Tris pH 7.5, 150 mM KCl, 3 mM MgCl2, 0.01% Triton X-100, 500 ug/ml BSA, 20 U/ml SUPERase-In, 4 C; UNK is unkempt and MSI1 is Musashi-1; names of the RNAs are library labels; protein concentration not given here; high values mean tight binding

Binder	binding signal [enrichment R]
B1	5.85
B2	2.08
B3	25.7
B4	0.989
B5	0.712
B6	21.5
B7	2.26
B8	2.22
B9	68.7
B10	0.589
B11	3.11
B12	14
B13	0.41
B14	0.719
